molecular target: pT7_6His-AlfaTag-HOXD13 (human, UniProt P35453 263-343); assay: PADIT-seq; details: dsDNA, one strand shown
Sequence (P35453 263-343): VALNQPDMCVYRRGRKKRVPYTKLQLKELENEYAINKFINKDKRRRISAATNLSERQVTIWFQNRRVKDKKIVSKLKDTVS

Sequence | binding signal [log2FC]
CTCGAGGATATCAAGATCTGGCCTCGGCAGGCTAAAAGGAACCTCTAGCTAGCCGACTCACTATAGGGATAATCGCCCTGAGCAAAGACC | -0.781 ± 0.0984
CTCGAGGATATCAAGATCTGGCCTCGGCCAATTAAAAGGAACCTCTAGCTAGCCGACTCACTATAGGGATAATCGCCCTGAGCAAAGACC | 2.77 ± 0.0792
CTCGAGGATATCAAGATCTGGCCTCGGCCGCCCATAGGGAACCTCTAGCTAGCCGACTCACTATAGGGATAATCGCCCTGAGCAAAGACC | -0.685 ± 0.116
CTCGAGGATATCAAGATCTGGCCTCGGCCGCCCATTAGGAACCTCTAGCTAGCCGACTCACTATAGGGATAATCGCCCTGAGCAAAGACC | -0.218 ± 0.102
CTCGAGGATATCAAGATCTGGCCTCGGCCGCCCAGCCGGAACCTCTAGCTAGCCGACTCACTATAGGGATAATCGCCCTGAGCAAAGACC | -0.832 ± 0.147
CTCGAGGATATCAAGATCTGGCCTCGGCTGCCTAAAAGGAACCTCTAGCTAGCCGACTCACTATAGGGATAATCGCCCTGAGCAAAGACC | -0.51 ± 0.109
CTCGAGGATATCAAGATCTGGCCTCGGCCTTATAAAAGGAACCTCTAGCTAGCCGACTCACTATAGGGATAATCGCCCTGAGCAAAGACC | 2.88 ± 0.0949
CTCGAGGATATCAAGATCTGGCCTCGGCCTTTTAGCAGGAACCTCTAGCTAGCCGACTCACTATAGGGATAATCGCCCTGAGCAAAGACC | 0.506 ± 0.084
CTCGAGGATATCAAGATCTGGCCTCGGCCTTTTATATGGAACCTCTAGCTAGCCGACTCACTATAGGGATAATCGCCCTGAGCAAAGACC | 2.91 ± 0.0779
CTCGAGGATATCAAGATCTGGCCTCGGCGTTTTAATCGGAACCTCTAGCTAGCCGACTCACTATAGGGATAATCGCCCTGAGCAAAGACC | 0.636 ± 0.0931
CTCGAGGATATCAAGATCTGGCCTCGGCTTTTTAAGGGGAACCTCTAGCTAGCCGACTCACTATAGGGATAATCGCCCTGAGCAAAGACC | 1.83 ± 0.0924
CTCGAGGATATCAAGATCTGGCCTCGGCGTTTTATTTGGAACCTCTAGCTAGCCGACTCACTATAGGGATAATCGCCCTGAGCAAAGACC | 2.98 ± 0.0869
CTCGAGGATATCAAGATCTGGCCTCGGCGTTTTAACTGGAACCTCTAGCTAGCCGACTCACTATAGGGATAATCGCCCTGAGCAAAGACC | 1.39 ± 0.0832
CTCGAGGATATCAAGATCTGGCCTCGGCGCTTTAAAAGGAACCTCTAGCTAGCCGACTCACTATAGGGATAATCGCCCTGAGCAAAGACC | 1.94 ± 0.0663
CTCGAGGATATCAAGATCTGGCCTCGGCCTTTTAAAGGGAACCTCTAGCTAGCCGACTCACTATAGGGATAATCGCCCTGAGCAAAGACC | 2.37 ± 0.0692
CTCGAGGATATCAAGATCTGGCCTCGGCATTTTAGAGGGAACCTCTAGCTAGCCGACTCACTATAGGGATAATCGCCCTGAGCAAAGACC | 1.43 ± 0.0957
CTCGAGGATATCAAGATCTGGCCTCGGCCGCTGACGCGGAACCTCTAGCTAGCCGACTCACTATAGGGATAATCGCCCTGAGCAAAGACC | -0.995 ± 0.158
CTCGAGGATATCAAGATCTGGCCTCGGCATTTTAGCAGGAACCTCTAGCTAGCCGACTCACTATAGGGATAATCGCCCTGAGCAAAGACC | 0.721 ± 0.101
CTCGAGGATATCAAGATCTGGCCTCGGCCGTCTAAAAGGAACCTCTAGCTAGCCGACTCACTATAGGGATAATCGCCCTGAGCAAAGACC | -0.577 ± 0.117
CTCGAGGATATCAAGATCTGGCCTCGGCCTGTTAAAAGGAACCTCTAGCTAGCCGACTCACTATAGGGATAATCGCCCTGAGCAAAGACC | 2.25 ± 0.0806
CTCGAGGATATCAAGATCTGGCCTCGGCCGCCCATCTGGAACCTCTAGCTAGCCGACTCACTATAGGGATAATCGCCCTGAGCAAAGACC | -0.946 ± 0.119
CTCGAGGATATCAAGATCTGGCCTCGGCCGCCCAAGCGGAACCTCTAGCTAGCCGACTCACTATAGGGATAATCGCCCTGAGCAAAGACC | -0.698 ± 0.123
CTCGAGGATATCAAGATCTGGCCTCGGCTTTTTAGGGGGAACCTCTAGCTAGCCGACTCACTATAGGGATAATCGCCCTGAGCAAAGACC | 1.5 ± 0.0951
CTCGAGGATATCAAGATCTGGCCTCGGCCTCATAAAAGGAACCTCTAGCTAGCCGACTCACTATAGGGATAATCGCCCTGAGCAAAGACC | 3.06 ± 0.0788
CTCGAGGATATCAAGATCTGGCCTCGGCATACTAAAAGGAACCTCTAGCTAGCCGACTCACTATAGGGATAATCGCCCTGAGCAAAGACC | 0.619 ± 0.0967
CTCGAGGATATCAAGATCTGGCCTCGGCTTTTTAGGAGGAACCTCTAGCTAGCCGACTCACTATAGGGATAATCGCCCTGAGCAAAGACC | 1.41 ± 0.0944
